Reference: PubChem BioAssay (NCATS)
Unmarked numbers belong to inactive results. Records with an inconclusive call do not appear. For some assays here: Entries with a potency or affinity are not part of this list. Calls of active or inactive are those of the source.

How the values were obtained:
[1] = Ebola virus entry assay, green fluorescence channel
[2] = Ebola virus entry assay, blue channel fluorescence
[3] = Ebola virus entry assay, green fluorescence channel; remark: listed apart in the source
[4] = Ebola virus entry assay, ratio channel readout
[5] = Ebola virus entry assay, blue channel fluorescence; remark: listed apart in the source
[6] = Ebola virus entry assay, green channel fluorescence
[7] = Ebola virus entry assay, blue channel fluorescence; remark: listed apart in the source
[8] = Ebola virus entry assay, reporter ratio channel; AC50: Channel type: primary unless noted; outcome: Channel type: primary unless noted
[9] = Ebola virus entry assay, blue channel (ratio component)
[10] = Ebola virus entry reporter assay, green channel fluorescence
[11] = Ebola virus entry cell assay, ratio channel
[12] = qHTS assay for measurement of the activity of small molecule inhibitors on Zika virus induced Caspase-3 activity in human iPSC derived neural progenitor cells (hNPCs) (AID 1224857; active = well fitted inhibition curve with a large enough effect; note: % of control where 0% means no effect; nearly all actives have a fitted effect of over 65% in size); settings: hNPCs ZIKV-induced caspase-3/7, Caspase-Glo luminescence, 6 h; series mostly up to 45.7 µM
Method in brief: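 Human iPSC-derived neural progenitor cells pretreated 1 hr with compounds, then infected with Zika virus (2 FFU/cell) for 6 hours at 37 C. Caspase-3/7 measured by Caspase-Glo luminescence; % inhibition calculated from induction scaled to uninfected (0%) and infected (100%) wells.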

[13] = qHTS assay for measurement of the activity of small molecule inhibitors on Zika virus induced Caspase-3 activity in human astrocytoma cells (AID 1224859; active = well fitted inhibition curve with a large enough effect;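 note: plate controls were ZIKV-infected untreated cells for no effect and uninfected cells for full effect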); settings: SNB-19 ZIKV-induced caspase-3/7, luminescence, 6 h; series mostly up to 45.7 µM
Method in brief: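 SNB-19 astrocytoma cells, 250/well, pretreated 1 h with compounds, then Zika virus at 2 FFU/cell for 6 h at 37 C; Caspase-Glo 3/7 luminescence after 30 min; percent inhibition normalised to uninfected and infected controls.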

[14] = Ebola virus entry assay, ratio channel
[15] = Immunotoxin (HA22) sensitization/mitigation study. Vehicle arm (PBS) (AID 1159510); settings: cancer cells viability with PBS vehicle (HA22 study); series mostly up to 46.1 µM; note: potency is the fitted concentration of half-maximal effect
[16] = Immunotoxin (SS1P) sensitization/mitigation study. Vehicle arm (DMEM) (AID 1159513); settings: cell viability with vehicle (DMEM); series mostly up to 46.1 µM; note: potency is the fitted concentration of half-maximal effect
Throughout, for efficacy: 0% is about no effect.

For CC1=C(C(=O)O)N2C(=O)[C@@H](NC(=O)[C@H](N)c3ccccc3)[C@H]2SC1, the efficacy [1] was 11.4%, the outcome [2] was “inactive” and the outcome [3] was “inactive”. The outcome [4] was “inactive”, the outcome [5] was “inactive” and the outcome [6] was “inactive”. The outcome [7] was “inactive”, the outcome [8] was “inactive” and the outcome [9] was “inactive”. For the same molecule, the outcome [10] was “inactive” and the outcome [11] was “inactive”.

In the case of CCCCC1=NC2(CCCC2)C(=O)N1Cc1ccc(-c2ccccc2-c2nn[nH]n2)cc1, the efficacy [1] is reported as 32.1%, the outcome [2] is reported as “inactive” and the outcome [3] is reported as “inactive”. For the same molecule, the outcome [4] was “inactive”, the outcome [5] was “inactive” and the outcome [6] was “inactive”. The outcome [7] was “inactive”, the outcome [8] was “inactive” and the outcome [9] was “inactive”. The outcome [10] was “inactive” and the outcome [11] was “inactive”.

In the case of CC(C)n1c(/C=C/[C@@H](O)C[C@@H](O)CC(=O)O)c(-c2ccc(F)cc2)c2ccccc21, the efficacy [1] is reported as 14.5%, the outcome [2] is reported as “inactive” and the outcome [3] is reported as “inactive”. The outcome [4] was “inactive”, the outcome [5] was “inactive” and the outcome [6] was “inactive”. The outcome [7] was “inactive”, the outcome [8] was “inactive” and the outcome [9] was “inactive”. The outcome [10] was “inactive” and the outcome [11] was “inactive”.

With CO/N=C(\C(=O)N[C@@H]1C(=O)N2C(C(=O)O)=C(CSc3nc(=O)c(O)nn3C)CS[C@H]12)c1csc(N)n1 the efficacy [1] was 11.1%, the outcome [2] was “inactive” and the outcome [3] was “inactive”. The outcome [4] was “inactive”, the outcome [5] was “inactive” and the outcome [6] was “inactive”. For the same molecule, the outcome [7] was “inactive”, the outcome [8] was “inactive” and the outcome [9] was “inactive”. The outcome [10] was “inactive” and the outcome [11] was “inactive”.

In the case of CC1OC(C)OC(C)O1 (stereo not given), the efficacy [1] is reported as 12.6%, the outcome [2] is reported as “inactive” and the outcome [3] is reported as “inactive”. For the same molecule, the outcome [4] was “inactive”, the outcome [5] was “inactive” and the outcome [6] was “inactive”. The outcome [7] was “inactive”, the outcome [8] was “inactive” and the outcome [9] was “inactive”. For the same molecule, the outcome [10] was “inactive”, the outcome [11] was “inactive” and the Potency [12] was “inactive”. For the same molecule, the outcome [13] was “inactive”.

With Cc1ccnc2c1NC(=O)c1cccnc1N2C1CC1 the efficacy [1] was 25.7%, the outcome [2] was “inactive” and the outcome [3] was “inactive”. The outcome [4] was “inactive”, the outcome [5] was “inactive” and the outcome [6] was “inactive”. For the same molecule, the outcome [7] was “inactive”, the outcome [8] was “inactive” and the outcome [9] was “inactive”. For the same molecule, the outcome [11] was “inactive”.

With COC(=O)N[C@H](C(=O)N[C@@H](Cc1ccccc1)[C@@H](O)CN(Cc1ccc(-c2ccccn2)cc1)NC(=O)[C@@H](NC(=O)OC)C(C)(C)C)C(C)(C)C the efficacy [1] was 21.7%, the outcome [2] was “inactive” and the outcome [3] was “inactive”. For the same molecule, the outcome [4] was “inactive”, the outcome [5] was “inactive” and the outcome [6] was “inactive”. For the same molecule, the outcome [7] was “inactive”, the outcome [8] was “inactive” and the outcome [9] was “inactive”. The outcome [11] was “inactive”.

In the case of CCN1CCN(C(=O)N[C@@H](C(=O)N[C@@H]2C(=O)N3C(C(=O)O)=C(CSc4nnnn4C)CS[C@H]23)c2ccc(O)cc2)C(=O)C1=O, the efficacy [1] is reported as -23.3%, the outcome [2] is reported as “inactive” and the outcome [3] is reported as “inactive”. For the same molecule, the outcome [4] was “inactive”, the outcome [5] was “inactive” and the outcome [6] was “inactive”. For the same molecule, the outcome [7] was “inactive”, the outcome [8] was “inactive” and the outcome [9] was “inactive”. For the same molecule, the outcome [11] was “inactive”.

In the case of CC(C)[N+](C)(CCOC(=O)C1c2ccccc2Oc2ccccc21)C(C)C, the efficacy [1] is reported as -23.3%, the outcome [2] is reported as “inactive” and the outcome [3] is reported as “inactive”. The outcome [4] was “inactive”, the outcome [5] was “inactive” and the outcome [6] was “inactive”. For the same molecule, the outcome [7] was “inactive”, the outcome [8] was “inactive” and the outcome [9] was “inactive”. The outcome [10] was “inactive” and the outcome [11] was “inactive”.

For Cc1c(OCC(F)(F)F)ccnc1CS(=O)c1nc2ccccc2[nH]1 (stereo not given), the efficacy [1] was 18.5%, the outcome [2] was “inactive” and the outcome [3] was “inactive”. The outcome [4] was “inactive”, the outcome [5] was “inactive” and the outcome [6] was “inactive”. For the same molecule, the outcome [7] was “inactive”, the outcome [8] was “inactive” and the outcome [9] was “inactive”. The outcome [10] was “inactive” and the outcome [11] was “inactive”.

In the case of NNCCc1ccccc1, the efficacy [1] is reported as -18.8%, the outcome [2] is reported as “inactive” and the outcome [3] is reported as “inactive”. The outcome [4] was “inactive”, the outcome [5] was “inactive” and the outcome [6] was “inactive”. The outcome [7] was “inactive”, the outcome [8] was “inactive” and the outcome [9] was “inactive”. For the same molecule, the outcome [11] was “inactive”.

In the case of Nc1nc2c(ncn2COC(CO)CO)c(=O)[nH]1, the efficacy [1] is reported as -13.6%, the outcome [2] is reported as “inactive” and the outcome [3] is reported as “inactive”. For the same molecule, the outcome [4] was “inactive”, the outcome [5] was “inactive” and the outcome [6] was “inactive”. For the same molecule, the outcome [7] was “inactive”, the outcome [8] was “inactive” and the outcome [9] was “inactive”. The outcome [11] was “inactive”.

For CC[C@@]1(c2ccccc2)NC(=O)N(C)C1=O, the efficacy [1] was -26.5%, the outcome [2] was “inactive” and the outcome [3] was “inactive”. The outcome [4] was “inactive”, the outcome [5] was “inactive” and the outcome [6] was “inactive”. The outcome [7] was “inactive”, the outcome [8] was “inactive” and the outcome [9] was “inactive”. For the same molecule, the outcome [11] was “inactive”.

For Cc1ccc(-c2cc(C(F)(F)F)nn2-c2ccc(S(N)(=O)=O)cc2)cc1, the efficacy [1] was 26.9%, the outcome [2] was “inactive” and the outcome [3] was “inactive”. The outcome [4] was “inactive”, the AC50 [5] was 39.8 µM (active) and the outcome [14] was “inactive”. The AC50 [8] was 39.8 µM (active), the AC50 [11] was 11.2 µM (active) and the Potency [15] was 48.1 µM (active). The Potency [16] was 38.2 µM (active).

In the case of OCCN1C[C@H](O)[C@@H](O)[C@H](O)[C@H]1CO, the efficacy [1] is reported as -21.2%, the outcome [2] is reported as “inactive” and the outcome [3] is reported as “inactive”. For the same molecule, the outcome [4] was “inactive”, the outcome [5] was “inactive” and the outcome [6] was “inactive”. The outcome [7] was “inactive”, the outcome [8] was “inactive” and the outcome [9] was “inactive”. The outcome [10] was “inactive” and the outcome [11] was “inactive”.

For COc1ccccc1Oc1c(NS(=O)(=O)c2ccc(C(C)(C)C)cc2)nc(-c2ncccn2)nc1OCCO, the efficacy [1] was -15.4%, the outcome [2] was “inactive” and the outcome [3] was “inactive”. The outcome [4] was “inactive”, the outcome [5] was “inactive” and the outcome [6] was “inactive”. The outcome [7] was “inactive”, the outcome [8] was “inactive” and the outcome [9] was “inactive”. For the same molecule, the outcome [11] was “inactive”.

In the case of O=c1[nH]c2ccccc2n1C1CCN(CCCC(c2ccc(F)cc2)c2ccc(F)cc2)CC1, the efficacy [1] is reported as -303%, the AC50 [2] is reported as 11.2 µM (active) and the outcome [3] is reported as “inactive”. The AC50 [4] was 7.95 µM (active), the AC50 [5] was 3.16 µM (active) and the AC50 [14] was 3.98 µM (active). For the same molecule, the AC50 [8] was 3.98 µM (active), the AC50 [11] was 7.94 µM (active) and the outcome [13] was “inactive”.

In the case of O=C(C1CCCCC1)N1CC(=O)N2CCc3ccccc3C2C1 (stereo not given), the efficacy [1] is reported as 43.7%, the outcome [2] is reported as “inactive” and the outcome [3] is reported as “inactive”. For the same molecule, the outcome [4] was “inactive”, the outcome [5] was “inactive” and the outcome [6] was “inactive”. The outcome [7] was “inactive”, the outcome [8] was “inactive” and the outcome [9] was “inactive”. The outcome [10] was “inactive” and the outcome [11] was “inactive”.

In the case of C=C1C[C@@H]2[C@H](CC[C@]3(C)C(=O)CC[C@@H]23)[C@@]2(C)C=CC(=O)C=C12, the efficacy [1] is reported as 112%, the outcome [2] is reported as “inactive” and the outcome [3] is reported as “inactive”. The outcome [4] was “inactive”, the AC50 [5] was 28.2 µM (active) and the AC50 [14] was 25.1 µM (active). The AC50 [8] was 25.1 µM (active), the AC50 [11] was 15.8 µM (active) and the Potency [12] was “inactive”. The outcome [13] was “inactive”.
